# Source: the supplement of paper PMC6089552
# Among all 3,200 compounds or so, about 300 (9.4%) showed activity. This excerpt belongs to a sample that is enriched for actives. Unmarked numbers belong to inactive results.
# Tested on: A673/TR/shEF
# Test: cell viability (LOESS-normalised, relative to median of negative controls) (log2 ratio); higher = more viable cells (less compound effect), active = hit call of the paper (over 3 MAD below the median)
# Conditions: treatment time: 72 h
# In short: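 Doxycycline, present or absent from 24 h before compounds, was used to induce EWS-FLI1 shRNA knockdown in A673/TR/shEF Ewing sarcoma cells at 1,500 per well in 384-well plates. Cells then received library compounds at two or more concentrations, or DMSO controls, for three days. Viability was measured by CellTiter-Glo luminescence on an Envision reader, and per-plate LOESS correction, division by the negative-control median and log2 transformation followed.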
# [1] = 0.25 µM, library screen: screen2, EWS-FLI1 expression: high (no doxycycline)
# [2] = 0.25 µM, library screen: screen2, EWS-FLI1 expression: low (doxycycline-induced shRNA knockdown)
# [3] = 2.5 µM, library screen: screen2, EWS-FLI1 expression: high (no doxycycline)
# [4] = 2.5 µM, library screen: screen2, EWS-FLI1 expression: low (doxycycline-induced shRNA knockdown)
# [5] = 0.25 µM, library screen: screen1, EWS-FLI1 expression: high (no doxycycline)
# [6] = 0.25 µM, library screen: screen1, EWS-FLI1 expression: low (doxycycline-induced shRNA knockdown)
# [7] = 2.5 µM, library screen: screen1, EWS-FLI1 expression: high (no doxycycline)
# [8] = 2.5 µM, library screen: screen1, EWS-FLI1 expression: low (doxycycline-induced shRNA knockdown)
# [9] = 0.025 µM, library screen: screen2, EWS-FLI1 expression: high (no doxycycline)
# [10] = 0.025 µM, library screen: screen2, EWS-FLI1 expression: low (doxycycline-induced shRNA knockdown)
# [11] = 25 µM, library screen: screen2, EWS-FLI1 expression: high (no doxycycline)
# [12] = 25 µM, library screen: screen2, EWS-FLI1 expression: low (doxycycline-induced shRNA knockdown)
smiles,measurement,setting,value
CC(=O)[C@H]1CC[C@H]2[C@@H]3CC[C@H]4C[C@H](O)CC[C@]4(C)[C@H]3C(=O)C[C@]12C,cell viability (log2),[1],0.0616
same,cell viability (log2),[2],0.101
same,cell viability (log2),[3],-2.77 (active)
same,cell viability (log2),[4],-0.524 (active)
CC(=O)[C@H]1CC[C@H]2[C@@H]3CC[C@H]4C[C@@H](O)CC[C@]4(C)[C@H]3CC[C@]12C,cell viability (log2),[5],0.0984
same,cell viability (log2),[6],0.068
same,cell viability (log2),[7],0.0674
same,cell viability (log2),[8],0.135
CC(=O)[C@H]1CC[C@H]2[C@@H]3CC[C@H]4C[C@H](O)CC[C@]4(C)[C@H]3CC[C@]12C,cell viability (log2),[1],0.267
same,cell viability (log2),[2],0.093
same,cell viability (log2),[3],0.266
same,cell viability (log2),[4],0.165
CNC(=O)Oc1cccc2c1OC(C)(C)C2,cell viability (log2),[5],0.0513
same,cell viability (log2),[6],0.0685
same,cell viability (log2),[7],0.07
same,cell viability (log2),[8],0.106
ClC1=C(Cl)[C@]2(Cl)[C@@H]3[C@@H]4C[C@@H]([C@H]5O[C@@H]45)[C@@H]3[C@@]1(Cl)C2(Cl)Cl,cell viability (log2),[5],0.163
same,cell viability (log2),[6],0.0877
same,cell viability (log2),[7],0.115
same,cell viability (log2),[8],0.192
CC(=O)O[C@H]1CC[C@]2(C=O)C3CC[C@]4(C)[C@@H](C5=CC(=O)OC5)CC[C@]4(O)C3CC[C@]2(O)C1 (some centres undefined),cell viability (log2),[5],0.0163
same,cell viability (log2),[6],-0.145
same,cell viability (log2),[7],-1.12 (active)
same,cell viability (log2),[8],-1.15 (active)
C[C@]12CC[C@H]3[C@@H](CC[C@]4(O)C[C@@H](O)CC[C@]34C=O)[C@@]1(O)CC[C@@H]2C1=CC(=O)OC1,cell viability (log2),[5],0.0251
same,cell viability (log2),[6],-0.17
same,cell viability (log2),[7],-1.21 (active)
same,cell viability (log2),[8],-1.3 (active)
CC(=O)OC1CCC23C(=O)OC45CCC(C6=CC(=O)OC6)C4(C)CCC2C5CCC3(O)C1 (centres undefined),cell viability (log2),[5],-0.0349
same,cell viability (log2),[6],-0.171
same,cell viability (log2),[7],-1.11 (active)
same,cell viability (log2),[8],-1.12 (active)
CC(=O)O[C@H]1CC[C@@]2(C)C(=CCC3C2CC[C@]2(C)C(=O)CCC32)C1 (some centres undefined),cell viability (log2),[5],0.0955
same,cell viability (log2),[6],0.0874
same,cell viability (log2),[7],0.042
same,cell viability (log2),[8],0.106
NCCC(O)C(=O)NC1CC(N)C(OC2OC(CN)C(O)C(O)C2N)C(OC2OC(CO)C(O)C2O)C1O (centres undefined),cell viability (log2),[5],0.0254
same,cell viability (log2),[6],-0.0377
same,cell viability (log2),[7],0.12
same,cell viability (log2),[8],-0.0236
CCN1C[C@]2(C)CC[C@H](O)[C@]34C1[C@H](C[C@H]23)[C@@]1(O)C[C@H](OC)[C@H]2C[C@@H]4[C@@H]1[C@H]2O,cell viability (log2),[1],0.0509
same,cell viability (log2),[2],0.0197
same,cell viability (log2),[3],0.0295
same,cell viability (log2),[4],0.0503
COC(=O)COc1ccc(Cl)cc1Cl,cell viability (log2),[5],0.022
same,cell viability (log2),[6],-0.0423
same,cell viability (log2),[7],0.11
same,cell viability (log2),[8],0.0409
COc1cccc(CN2CCN(Cc3cccc(F)c3)CC2)c1,cell viability (log2),[5],0.0335
same,cell viability (log2),[6],0.131
same,cell viability (log2),[7],0.0329
same,cell viability (log2),[8],0.0279
C[C@@H]1CC[C@@]2(NC1)O[C@H]1C[C@H]3[C@@H]4CC=C5C[C@@H](O)CC[C@]5(C)[C@H]4CC[C@]3(C)[C@H]1[C@@H]2C,cell viability (log2),[9],0.0804
same,cell viability (log2),[10],0.071
same,cell viability (log2),[5],0.101
same,cell viability (log2),[6],0.14
same,cell viability (log2),[1],0.194
same,cell viability (log2),[2],0.0802
same,cell viability (log2),[7],0.13
same,cell viability (log2),[8],0.0856
same,cell viability (log2),[3],0.106
same,cell viability (log2),[4],0.133
same,cell viability (log2),[11],0.0875
same,cell viability (log2),[12],0.0211
CC(O)C(C)OC(=O)[C@@H]1C[C@@H]2c3cccc4c3c(cn4C(C)C)C[C@H]2N(C)C1 (some centres undefined),cell viability (log2),[1],0.174
same,cell viability (log2),[2],0.171
same,cell viability (log2),[3],0.12
same,cell viability (log2),[4],0.112
NCCc1cccc(O)c1,cell viability (log2),[5],0.0584
same,cell viability (log2),[6],0.0834
same,cell viability (log2),[7],0.0622
same,cell viability (log2),[8],0.0348
CN1CC[C@@]2(C)c3cc(O)ccc3N(C)C12 (some centres undefined),cell viability (log2),[1],0.117
same,cell viability (log2),[2],0.0622
same,cell viability (log2),[3],0.072
same,cell viability (log2),[4],0.0674
CNNC,cell viability (log2),[9],0.186
same,cell viability (log2),[10],0.0401
same,cell viability (log2),[5],0.136
same,cell viability (log2),[6],0.152
same,cell viability (log2),[1],0.206
same,cell viability (log2),[2],0.035
same,cell viability (log2),[7],0.115
same,cell viability (log2),[8],0.131
same,cell viability (log2),[3],0.112
same,cell viability (log2),[4],0.0817
same,cell viability (log2),[11],0.239
same,cell viability (log2),[12],0.143
Nc1ncnc2c1ncn2[C@@H]1O[C@H](COP(=O)(O)CP(=O)(O)OP(=O)([O-])[O-])[C@H](O)C1O.[Li+].[Li+] (some centres undefined),cell viability (log2),[1],0.132
same,cell viability (log2),[2],0.0925
same,cell viability (log2),[3],0.106
same,cell viability (log2),[4],0.143
N[C@@H](Cn1ccc(=O)[nH]c1=O)C(=O)O,cell viability (log2),[1],0.256
same,cell viability (log2),[2],-0.00427
same,cell viability (log2),[3],0.176
same,cell viability (log2),[4],0.041
CNC(=O)O/N=C/C(C)(C)SC,cell viability (log2),[5],0.0387
same,cell viability (log2),[6],0.0491
same,cell viability (log2),[7],0.106
same,cell viability (log2),[8],0.0724
C[C@@H]1OC(=O)[C@H]2C[C@H]3CCCC[C@@H]3[C@@H](/C=C/[C@@H]3CCC[C@@H](C)N3C)[C@@H]12,cell viability (log2),[1],0.0803
same,cell viability (log2),[2],0.0731
same,cell viability (log2),[3],0.143
same,cell viability (log2),[4],0.0419
